BioA inh: inhibitors of Mycobacterium tuberculosis BioA enzyme; purified M. tuberculosis BioA enzyme, plate reader; inhibition, % at 9.99 µM; 360,000 compounds, 0.096% hits; AID 602481; in the data active = inhibition above about 40%; inconclusive = no clear call, values can overlap the other calls
PfHsp40 rescue: rescue of PfHsp40-mediated yeast toxicity | S. cerevisiae expressing PfHsp40, growth rescue, ATP luminescence | growth rescue, % at 12.5 µM | 340,000 compounds, 0.68% hits | AID 504582; in the data active = growth rescue above about 28%, passing the limit was not always enough; inconclusive = no clear call, values can overlap the other calls;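 note: yeast W303a lacking pdr1 and pdr3 grown in galactose medium; growth measured after three days at 30 °C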
TcdB GH inh: inhibitors of Clostridioides difficile toxin B glycohydrolase | TcdB glycohydrolase enzymatic assay, plate reader | AID 652162 | 350,000 compounds, 0.24% hits | inhibition, % at 9.99 µM; in the data active = inhibition above about 10%
FadD28 FP inh: M. tuberculosis FadD28 bisubstrate binding inhibition; inhibition, % at 12.5 µM; 360,000 compounds, 0.22% hits; FadD28 bisubstrate probe binding, fluorescence polarization; in the data active = inhibition above about 8.5%, passing the limit was not always enough; inconclusive = no clear call, values can overlap the other calls
PrP 5UTR inh: inhibition of PrP 5' UTR reporter expression | AID 488862 | inhibition, % (concentration not given with the values) | cell-based PrP 5' UTR mRNA reporter, plate reader | 340,000 compounds, 0.35% hits; in the data active = inhibition above about 52%; note: 0 = median of the neutral control wells
PrP UTR cherry: prion 5' UTR mRNA inhibition, cherry-pick retest; shares compounds with PrP 5UTR inh; cell-based prion protein 5' UTR reporter, plate reader; inhibition, % at 2.5 µM; 1,100 compounds, 48% hits; in the data active = inhibition above about 54%; inconclusive = no clear call, values can overlap the other calls
* marks the source's active call; other numbers are inactive results; ? = inconclusive; nt = not tested or not shown. Shown are actives, neighbours in structure and some others; about 1.1% of the full set was active somewhere.

SMILES	BioA inh	PfHsp40 rescue	TcdB GH inh	FadD28 FP inh	PrP 5UTR inh	PrP UTR cherry
CC(OC(=O)CCN=C1NS(=O)(=O)c2ccccc21)C(=O)NCc1ccccc1 (centres undefined)	-1	0	-2	-2	67*	-14
CCC(=O)N(C)C[C@@H]1Oc2cc(C#Cc3ccncc3)ccc2S(=O)(=O)N([C@H](C)CO)C[C@@H]1C	-1	nt	-1	nt	nt	nt
C[C@@H]1COC(=O)[C@H](CC(=O)OC(C)(C)C)C/C=C\C[C@H](CC(=O)N(CCO)Cc2ccccc2)C(=O)N1	-2	3	2	-2	-22	nt
O=C(O)CSc1nnc(-c2ccc3c(c2)OCO3)o1	-1	0	nt	0	-7	nt
CCCNC(=O)N1C[C@H](O)COC[C@@H]2O[C@H](CC(=O)NCc3ccncn3)CC[C@H]21	-2	nt	0	nt	nt	nt
O=C(Nc1c(-c2cccs2)nc2ccccn12)c1ccccc1F	nt	0	2	-1	82*	-25
CCN(c1ccccc1)S(=O)(=O)c1ccc(C(=O)Nc2nnc(COC)o2)cc1	-1	1	nt	-5	-24	nt
Cc1cc(C(=O)CN2C(=O)c3ccccc3S2(=O)=O)c(C)n1C(C)C	-2	-2	3	-3	60*	64*
O=C(C[C@@H]1CC[C@H]2[C@@H](COC[C@@H](O)CN2Cc2cccc(Cl)c2)O1)N1CCCCC1	-1	nt	0	nt	nt	nt
CC1CCc2[nH]c3ccc(C(=O)O)cc3c2C1 (centres undefined)	-2	3	0	-3	-17	nt
COc1ccc(OC)c(-c2nnc3n2N=C(c2ccc(OC)c(OC4CCOC4)c2)CS3)c1 (centres undefined)	4	1	-3	-1	72*	81*
Cc1c(C)c2ccc(OCC(=O)Nc3ccccn3)c(C)c2oc1=O	13	-1	1	-1	93*	94*
Cc1nn(-c2ccccc2)c(Cl)c1C(=O)NCc1ccccc1F	2	3	2	-1	-9	nt
N#CC1=C(N)OC2=C(CCc3ccccc32)C1c1ccccc1 (centres undefined)	nt	7	nt	-2	58*	90*
CC(C)C#Cc1cnc2c(c1)C(=O)N([C@@H](C)CO)C[C@@H](C)[C@@H](CN(C)Cc1cncnc1)O2	-3	nt	2	nt	nt	nt
CC1CCCCN1CCCNC(=O)c1cc(Br)c(Br)[nH]1 (centres undefined)	nt	0	nt	-3	82*	6
COC(=O)c1cn(NC(=O)c2ccccc2[N+](=O)[O-])c(=O)c2ccccc12	-2	-1	0	0	56*	-41
CNC[C@@H]1OCCCC[C@@H](C)Oc2ccc(NC(=O)Nc3cccc4ccccc34)cc2C(=O)N([C@@H](C)CO)C[C@H]1C	-1	nt	0	nt	nt	nt
CC(CCC(=O)NN)C1CCC2C3CCC4CC(O)CCC4(C)C3CCC12C (centres undefined)	nt	0	1	-5	-29	nt
Cc1cccc(-c2ccc([C@@H]3[C@H]4CN(Cc5cncnc5)CCCCN4[C@H]3CO)cc2)c1	-3	nt	2	nt	nt	nt
C[C@@H]1CN([C@@H](C)CO)C(=O)c2cccc(N(C)C)c2O[C@@H]1CN(C)Cc1ccc(Cl)c(Cl)c1	0	nt	-3	nt	nt	nt
Cc1nc2c(-c3ccccc3)cnn2c(N)c1-c1ccccc1	-2	12	0	1	65*	10
O=C(CCS(=O)(=O)Cc1ccccc1)N1CCN(c2ccc([N+](=O)[O-])cc2)CC1	16	0	2	-4	80*	-7
N/C(=N\OC(=O)c1ccc([N+](=O)[O-])cc1Cl)c1ccccn1	0	-3	-10	-3	65*	?
C[C@]12CCC3C(CCC4=CC(O)CC[C@@]43/C=N/O)C1(O)CCC2C1=CC(=O)OC1 (some centres undefined)	nt	0	-2	-4	80*	70*
SMILES	BioA inh	PfHsp40 rescue	TcdB GH inh	FadD28 FP inh	PrP 5UTR inh	PrP UTR cherry
CN(C)c1ccc(/C=C2\SC(=O)N(CCc3nnc(N)s3)C2=O)cc1	nt	0	1	-1	56*	76*
CCOC(=O)C1=C(C)NC(C)=C(C(=O)OCC)C1c1cccc([N+](=O)[O-])c1	1	nt	-1	0	nt	nt
CCn1c(C)cc(C(=O)CN2C(=O)c3ccccc3S2(=O)=O)c1C	6	0	0	-2	67*	69*
CO[C@H]1CN(C)C(=O)c2ccc(NC(=O)C3CCCCC3)cc2OC[C@H](C)N(Cc2cccnc2)C[C@H]1C	1	nt	1	nt	nt	nt
C[C@H]1CCC/C=C/[C@@H]2C[C@H](O)C[C@H]2[C@H](O)[C@H](S(=O)c2ccc(O)cc2)CC(=O)O1 (some centres undefined)	nt	0	2	-3	86*	69*
N#Cc1c(NC(=O)CSc2ncn[nH]2)sc2c1CCCC2	3	2	nt	0	68*	67*
O=C(Nc1c(-c2ccccc2)nc2ccccn12)c1cccs1	nt	0	nt	0	-15	nt
N#Cc1c(NC(=O)CSC2=NCCS2)sc2c1CCCC2	-1	1	nt	-3	-11	nt
CCOc1ccccc1C1CC(=O)Nc2cc3c(cc21)OCCO3 (centres undefined)	0	-2	nt	1	56*	84*
CO[C@@H]1CN(C)C(=O)c2ccc(NC(=O)Nc3ccccc3)cc2OC[C@@H](C)N(C(=O)Nc2c(C)noc2C)C[C@H]1C	-1	nt	0	nt	nt	nt
c1ccc(CN2CCN(CCN3CCn4c3nc3ccccc34)CC2)cc1	0	-1	nt	-3	-8	nt
CN(C)c1ccc(Nc2nc(N)c3ccccc3n2)cc1	0	-6	1	-4	77*	62*
Cc1ccc(C(=O)Nc2ccc3ncccc3c2)cc1	nt	-2	0	-1	56*	31
CC(C)(C)C(=O)Nc1cccc(-c2nnc(-c3cccc(NC(=O)C(C)(C)C)c3)o2)c1	-4	0	nt	0	59*	-44
C[C@H]1CN([C@@H](C)CO)C(=O)c2cc(NC(=O)Nc3ccc(C(F)(F)F)cc3)ccc2O[C@@H]1CN(C)C(=O)Nc1ccc(C(F)(F)F)cc1	-3	nt	-2	nt	nt	nt
CCN(CC)c1nc(Oc2ccc(C(=O)OC)cc2)nc(N2CCOCC2)n1	nt	2	1	-3	82*	-26
C[C@@H]1CN([C@@H](C)CO)C(=O)c2cc(NC(=O)C3CCCCC3)ccc2O[C@@H]1CN(C)C(=O)Nc1ccc(C(F)(F)F)cc1	-1	nt	-1	nt	nt	nt
